# Most compounds without a hit are left out; they make up all but 3.3% or so of the library.
# 697 NFkB inh: inhibitors of the PMA/ionomycin-induced NF-kB reporter in 697 B cells; 697 B-cell NF-kB luciferase reporter, 16 h; inhibition, % at 4 µM; hit rate 0.33% among 330,000; in the data active = inhibition above about 35%
# SMARCA2 activ: activators of SMARCA2 function. MG213 cells, MMTV-luciferase reporter, dexamethasone, overnight. activation, % at 9.1 µM. hit rate 1% among 370,000; in the data active = activation above about 7.8%
# Gli-Sufu block: Gli-Sufu pathway antagonism | Sufu-KO-LIGHT fibroblasts, Gli luciferase reporter luminescence | inhibition, % at 5 µM | hit rate 0.74% among 340,000 | AID 588413;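 active = inhibition above about 55%, limit read from the data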
# Jurkat NFkB inh: inhibitors of the PMA/ionomycin-induced NF-kB reporter in Jurkat cells; PMA/ionomycin-induced NF-kB luciferase reporter, luminescence; inhibition, % at 4 µM; hit rate 0.53% among 330,000; AID 435003; in the data active = inhibition above about 50%
# esBAF inh: SWI/SNF esBAF complex inhibition. mouse ES cells, Bmi1-luciferase knock-in reporter, 24 h; 100% = twice the neutral-well signal. reporter increase, % at 12.5 µM. hit rate 2% among 350,000. AID 602393; in the data active = activation above about 40%; inconclusive = no clear call, values can overlap the other calls;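 also: a rise in the Bmi1 reporter signal indicates esBAF inhibition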
# Hits are given with their value; 0 = inactive; ? = inconclusive; - = no result shown; ! = a repeat was not active.
SMILES,697 NFkB inh,SMARCA2 activ,Gli-Sufu block,Jurkat NFkB inh,esBAF inh
Cc1cccc(-n2ncc3c(NCc4ccccn4)ncnc32)c1,0,0,0,0,53.4
Cn1c(SCc2ccc(C(C)(C)C)cc2)nnc1-c1ccco1,-,0,-,-,-
C[C@@H]1CN([C@H](C)CO)S(=O)(=O)c2ccc(/C=C/c3ccccc3)cc2O[C@@H]1CN(C)CC1CC1,-,-,-,-,0
Cn1c(SCc2ccccc2)nnc1-c1cccs1,0,0,0,0,59
O=C(c1ccc(-c2ccccc2)cc1)C1CCCN(C(=O)c2ccncc2)C1 (stereo not drawn),0,0,0,0,-
O=C1CC(c2ccco2)CC2=C1C=Nc1ccccc1N2 (stereo not drawn),0,0,0,0,0
COc1ccc(NC(=O)CSc2nncs2)cc1S(=O)(=O)N1CCCCC1,0,0,0,0,0
O=C(Nc1ccc2c(c1)OCO2)c1cc2nc(C3CC3)cc(C(F)(F)F)n2n1,-,-,0,-,0
C[C@@H]1CCCCO[C@@H](CN(C)C(=O)Cc2ccccc2)[C@H](C)CN([C@H](C)CO)C(=O)c2cc(NC(=O)Nc3ccccc3)ccc2O1,-,-,-,-,0
C[C@@H](NC(=O)C[C@@H]1CC[C@@H](NC(=O)Cc2ccccn2)[C@@H](CO)O1)c1ccccc1,-,-,-,-,0
C(#CC1CCCC1)c1ccc2c(c1)COc1c3ccccc3nn1-2,0,0,0,0,60
N#C/C(=C/c1ccc(OC(=O)c2ccc(Br)s2)cc1)c1nc2ccccc2[nH]1,-,0,0,-,83.4
COc1ccc(C(=O)Nc2ccc3ccccc3n2)cc1OC,0,0,0,0,70.4
C=CCn1cccc(C(=O)Nc2ccc(F)cc2)c1=O,0,0,0,0,67.2
N#C/C(=C\c1ccc(OC(=O)c2ccc(Br)s2)cc1)c1nc2ccccc2[nH]1,-,0,0,-,-
CN(C)CCCNC(=O)C[C@H]1C=C[C@H](NS(=O)(=O)c2ccccc2)[C@H](CO)O1,-,-,-,-,0
O=C(Nc1cc(F)ccc1F)N1C[C@@H]2[C@H](c3ccccc31)[C@H](CO)N2Cc1ccncc1,-,-,-,-,0
COc1cc(/C=N/Nc2snc(SC)c2C#N)ccc1O,0,0,0,0,60.4
CCCCNC(=O)C1CC(c2cccc(F)c2)=NO1 (stereo not drawn),0,0,0,0,84.8
COc1ccc(-n2nc3c(N4CCC(C(=O)NCc5ccccc5C)CC4)nnc(C)c3c2C)cc1,0,-,0,0,0
Cc1cccc(CCNc2nc3ccc(C)cc3n3cnnc23)c1,0,0,0,0,46
O=C(NCc1ccccc1)C(=O)NCC1OCCCN1S(=O)(=O)c1cccs1 (stereo not drawn),0,0,0,0,-
CN1C[C@@H](O)COC[C@@H]2O[C@@H](CC(=O)N3CCN(c4ccccc4)CC3)CC[C@H]21,-,-,-,-,0
CC(=O)Nc1cccc(NC(=O)c2ccc(COc3ccccc3)cc2)c1,0,0,0,0,98
Clc1cccc(-c2ccc(-c3nc4ccccn4c3NCc3ccccc3)cc2)c1,0,0,0,0,50
SMILES,697 NFkB inh,SMARCA2 activ,Gli-Sufu block,Jurkat NFkB inh,esBAF inh
c1ccc(CCNc2ccccn2)nc1,-,0,0,-,-
CC(C)c1cc(C(=O)Nc2cc(Br)ccc2O)no1,0,0,0,0,78
O=C(NC(=S)NC12CC3CC(CC(C3)C1)C2)c1ccc(F)cc1,0,0,0,0,58
Cc1ccc2c(c1)C1(C(=O)N2)N2CCCC2C(C(=O)c2ccc3ccccc3c2)C12C(=O)Nc1ccccc12 (stereo not drawn),-,0,0,-,50!
CC(=O)Nc1ccc2c(c1)C(=O)N(C)[C@@H]1CC[C@@H](CC(=O)NCc3ccccc3)O[C@@H]1CO2,-,-,-,-,0
CCOc1ccc2nc(N3CCCC(C(=O)NCCCN4CC(C)CC(C)C4)C3)sc2c1 (stereo not drawn),0,0,0,0,0
OC(c1ccc(F)cc1)c1nc(-c2cc3ccccc3o2)cs1 (stereo not drawn),-,0,-,-,70
Fc1cccc(Cl)c1Cn1nnc2c(NCc3ccccn3)ncnc21,0,0,0,0,-
CCOC(=O)/C(=N/Nc1ccc(C)cc1)S(=O)(=O)c1ccc(Cl)cc1,0,0,0,0,54.1
CS(=O)(=O)c1ccc2nc(NC(=O)c3ccccc3Br)sc2c1,0,0,0,0,58
COc1ccc(Cc2nc3ccc(C(=O)N4CCOCC4)cc3o2)cc1,0,0,0,0,78
C[C@@H]1CN([C@H](C)CO)C(=O)c2cc(NS(C)(=O)=O)ccc2O[C@@H](C)CCCCO[C@@H]1CN(C)Cc1ccc(C(=O)O)cc1,-,-,-,-,0
COc1ccc(O)c(C(=O)CC(=O)c2ccccc2C)c1,0,0,0,0,0
O=C(/C=C/c1cccc(F)c1)OCC(=O)N1CCCc2ccccc21,0,0,0,0,0
CC1CCC(C(C)C)C(=O)/C1=C/c1ccc(N)cc1 (stereo not drawn),0,0,0,0,59

# Compound activity deposited in PubChem by several laboratories.
